Assay results taken from PubChem BioAssay.
Values joined by “and” are separate entries in the source; they are usually repeats but may differ in a detail not shown here. Identical values can stand only once. Results filed as inconclusive are left out. Active and inactive are the calls of the source.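 Rule for the calls, unless noted: active = compounds whose cell count with miR-34 switched on is under 0.7 times the count with it off; inactive = the rest.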

Tests used:
[1] = target: ATP-dependent translocase ABCB1 (Homo sapiens) (UniProt P08183); test: MDR1 (ABCB1) efflux transporter inhibition, cell-based (AID 377; in the data active = fluorescence slope change above about 50%); details: MDR1-expressing cells, fluorescent substrate accumulation slope; stronger effect = higher value; concentration not given here
[2] = liver-stage malaria parasite growth inhibition, primary screen, cell-based, HepG2, luciferase luminescence, HepG2 viability (AID 624349; in the data active = parasite load remaining mostly below about 12%, no sharp cut-off; inactive = mostly above about 10%;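 note: 100% = mean of DMSO negative control wells on the same plate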); details: P. berghei liver stage in HepG2, luciferase luminescence, concentration not given here; parasite load remaining: stronger effect = lower value; viability: measured here: HepG2 viability without parasites
[3] = target: 6-phosphogluconate dehydrogenase, decarboxylating (Homo sapiens) (UniProt P52209); test: 6PGD enzyme inhibitors, primary screen, biochemical, human, recombinant enzyme, NADPH absorbance (AID 1159550;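 active = at least 20% inhibition of 6-phosphogluconate dehydrogenase activity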); details: recombinant 6PGD, NADPH absorbance 341 nm; at 10 µM; stronger effect = higher value
[4] = sensitizers of A549 cells to miR-34 induction, primary screen, imaging, A549 dox-inducible miR-34, nuclei and caspase counts (AID 1347080); details: A549 miR-34 inducible, Hoechst nuclei count, 48 h
[5] = survival rescue of mitochondrial mutant cells in low glucose, primary screen, MELAS cybrids, Rieske KO mouse fibroblasts, CellTiter-Glo (AID 1508586;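 active = mean z-score across replicates of 1.96 or higher in either the MELAS or the Rieske mutant cell line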;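 note: z relative to plate mean and SD of compound and empty wells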)
[6] = target: NAD(+) hydrolase SARM1 (Homo sapiens) (UniProt Q6SZW1); test: SARM1 TIR NADase inhibitors, cell lysate, NAD-Glo luminescence (AID 1508614;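 active = compound whose remaining NAD level is above about 45 nM, limit read from the data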;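 note: higher remaining NAD means stronger inhibition of SARM1 NADase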); details: SAM-TIR HEK293T lysate NADase, at 1 µM, stronger effect = higher value
[7] = target: Mitogen-activated protein kinase 7 (Homo sapiens) (UniProt Q13164); test: ERK5 transactivation activators in reporter cells, primary screen, cell-based, HTS (AID 1508626;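 active = luciferase signal above three times the same-plate solvent-only control wells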;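 note: luciferase driven by Gal4-ERK5 fusion binding five Gal4 sites before minimal TATA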); details: HeLa Gal4-ERK5 transactivation, 18 h, at 5 µM, stronger effect = higher value
[8] = circadian clock period modulators, cell-based, LOPAC library, luminescence reporter (AID 2774; call rule not given here;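 note: values are relative to mean of DMSO wells on each plate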); details: circadian reporter cells, at 7 µM, actives lie on both sides
[9] = test system: Hepatitis C virus NS3 helicase; test: HCV NS3 helicase inhibitors, primary screen, biochemical, fluorescence polarization, LOPAC1280 library (AID 687035; in the data active = inhibition above about 37%); details: Purified HCV NS3 helicase, Cy5-dT15 ssDNA binding fluorescence polarization; stronger effect = higher value; concentration not given here
[10] = Cy5 fluorescence quenching or enhancement artefacts, artefact control for HCV NS3 helicase inhibitor project, biochemical, LOPAC1280 (AID 687037; call rule not given here); details: Cy5-DNA-NS3h complex fluorescence interference counterscreen
[11] = phospholipid biosynthesis inhibitors in animal cells, primary screen, cell-based, LOPAC library, screen 4 (AID 1347384; call rule not given here); details: phospholipid biosynthesis inhibition screen, at 10 µM
[12] = viability rescue of complex I mutant cybrids, primary screen, cell-based, galactose medium, ATP luminescence (AID 1645843;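 active = z-score of at least 1.8 in each of two replicates, scored against plate mean and spread of sample wells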;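 note: positive z means more ATP and so rescue of galactose-driven cybrid death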); details: complex I mutant cybrid cells, 72 h, stronger effect = higher value
[13] = growth inhibition of DIPG glioma cells, dose response, cell-based, SU-DIPG-XIII, MIPE4.0, CellTiter-Glo, qHTS (AID 1347061; cut-off not given, nearly all actives have AC50 up to about 37 µM;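 note: cells exposed to compound for 48 hours before readout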); details: SU-DIPG-XIII viability, CellTiter-Glo ATP luminescence
[14] = growth inhibition of DIPG glioma cells, dose response, cell-based, SU-DIPG-IV, MIPE4.0, CellTiter-Glo, qHTS (AID 1347063; cut-off not given, nearly all actives have AC50 up to about 30 µM;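 note: compound exposure lasted 48 hours before the viability readout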); details: SU-DIPG-IV viability, CellTiter-Glo ATP luminescence
[15] = viability loss in pontine glioma line – cell-based, SU-DIPG-XXV, MIPE5.0, CellTiter-Glo, qHTS, dose response (AID 1347065; cut-off not given, nearly all actives have AC50 up to about 26 µM;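 note: cells exposed to compound for 48 hours before ATP readout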); details: CellTiter-Glo ATP luminescence
[16] = SU-DIPG-XXV glioma cell viability, MIPE5.0 library, qHTS (AID 1347068; cut-off not given, nearly all actives have IC50 up to about 30 µM)
[17] = hESC survival regulators, cell-based (AID 493140; call rule not given here;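 note: cells exposed to compounds for four days before counting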); details: human embryonic stem cell survival screen; stronger effect = higher value
[18] = stronger effect = lower value, cell number ratio, induced over uninduced
[19] = measured here: relative caspase fold change +Dox/-Dox
[20] = measured here: total cells with miR-34 induction, stronger effect = lower value
[21] = measured here: total cells without miR-34 induction
[22] = MELAS cybrid survival, CellTiter-Glo 48 h, stronger effect = higher value
[23] = Rieske KO mouse fibroblast survival, CellTiter-Glo 72 h

Sequence of NAD(+) hydrolase SARM1 (Homo sapiens) (Q6SZW1 whole entry, looked up, the tested form may be a part): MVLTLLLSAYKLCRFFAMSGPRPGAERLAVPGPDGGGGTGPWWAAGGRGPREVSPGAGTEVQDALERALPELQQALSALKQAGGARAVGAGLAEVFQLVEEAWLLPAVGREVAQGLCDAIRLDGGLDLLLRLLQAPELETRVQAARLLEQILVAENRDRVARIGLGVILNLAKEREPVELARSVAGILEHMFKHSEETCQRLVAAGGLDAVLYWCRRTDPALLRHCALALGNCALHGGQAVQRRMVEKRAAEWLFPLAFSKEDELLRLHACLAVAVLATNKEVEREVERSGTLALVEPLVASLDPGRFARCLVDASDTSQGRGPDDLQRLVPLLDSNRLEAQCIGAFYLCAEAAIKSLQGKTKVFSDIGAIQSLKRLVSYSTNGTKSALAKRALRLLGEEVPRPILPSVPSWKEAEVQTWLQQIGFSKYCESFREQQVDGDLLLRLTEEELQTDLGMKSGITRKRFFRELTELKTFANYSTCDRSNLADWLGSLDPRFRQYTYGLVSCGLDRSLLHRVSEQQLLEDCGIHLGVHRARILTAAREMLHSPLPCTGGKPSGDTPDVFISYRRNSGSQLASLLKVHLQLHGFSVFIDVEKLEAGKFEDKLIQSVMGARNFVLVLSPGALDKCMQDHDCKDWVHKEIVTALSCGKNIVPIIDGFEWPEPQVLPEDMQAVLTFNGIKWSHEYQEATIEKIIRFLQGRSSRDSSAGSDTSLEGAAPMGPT
Sequence of Mitogen-activated protein kinase 7 (Homo sapiens) (Q13164 whole entry, looked up, the tested form may be a part): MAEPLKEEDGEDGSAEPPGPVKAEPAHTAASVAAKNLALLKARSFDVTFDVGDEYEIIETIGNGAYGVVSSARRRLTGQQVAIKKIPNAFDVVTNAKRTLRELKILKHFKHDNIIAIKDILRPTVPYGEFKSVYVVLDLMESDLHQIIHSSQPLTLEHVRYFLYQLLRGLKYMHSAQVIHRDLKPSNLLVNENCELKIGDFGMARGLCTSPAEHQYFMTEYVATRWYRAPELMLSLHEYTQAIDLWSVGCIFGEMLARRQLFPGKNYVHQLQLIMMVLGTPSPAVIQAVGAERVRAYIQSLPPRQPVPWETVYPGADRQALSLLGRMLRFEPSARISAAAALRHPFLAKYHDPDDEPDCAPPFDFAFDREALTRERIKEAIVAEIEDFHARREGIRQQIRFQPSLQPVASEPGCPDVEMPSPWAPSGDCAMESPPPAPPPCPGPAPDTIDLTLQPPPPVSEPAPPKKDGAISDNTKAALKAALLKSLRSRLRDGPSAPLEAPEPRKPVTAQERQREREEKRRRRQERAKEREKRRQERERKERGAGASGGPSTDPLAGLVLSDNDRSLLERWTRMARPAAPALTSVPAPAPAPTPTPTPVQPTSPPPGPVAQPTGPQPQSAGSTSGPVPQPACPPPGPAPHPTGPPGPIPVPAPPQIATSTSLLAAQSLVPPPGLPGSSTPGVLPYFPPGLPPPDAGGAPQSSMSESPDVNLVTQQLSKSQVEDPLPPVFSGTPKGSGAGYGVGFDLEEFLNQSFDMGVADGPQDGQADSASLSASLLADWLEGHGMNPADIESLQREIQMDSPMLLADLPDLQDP
Sequence of 6-phosphogluconate dehydrogenase, decarboxylating (Homo sapiens) (P52209 whole entry, looked up): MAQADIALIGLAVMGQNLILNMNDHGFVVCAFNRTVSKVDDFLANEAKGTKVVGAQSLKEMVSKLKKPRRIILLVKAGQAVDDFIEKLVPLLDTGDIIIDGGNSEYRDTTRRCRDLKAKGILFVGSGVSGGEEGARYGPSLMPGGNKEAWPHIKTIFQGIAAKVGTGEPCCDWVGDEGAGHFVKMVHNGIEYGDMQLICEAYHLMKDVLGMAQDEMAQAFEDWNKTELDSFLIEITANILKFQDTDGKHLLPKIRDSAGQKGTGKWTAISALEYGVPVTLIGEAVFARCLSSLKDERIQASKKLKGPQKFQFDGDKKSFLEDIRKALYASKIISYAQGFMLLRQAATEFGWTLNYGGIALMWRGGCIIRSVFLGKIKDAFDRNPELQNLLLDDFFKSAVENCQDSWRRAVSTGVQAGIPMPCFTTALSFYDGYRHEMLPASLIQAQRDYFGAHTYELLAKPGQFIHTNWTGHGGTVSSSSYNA
Sequence of ATP-dependent translocase ABCB1 (Homo sapiens) (P08183 whole entry, looked up): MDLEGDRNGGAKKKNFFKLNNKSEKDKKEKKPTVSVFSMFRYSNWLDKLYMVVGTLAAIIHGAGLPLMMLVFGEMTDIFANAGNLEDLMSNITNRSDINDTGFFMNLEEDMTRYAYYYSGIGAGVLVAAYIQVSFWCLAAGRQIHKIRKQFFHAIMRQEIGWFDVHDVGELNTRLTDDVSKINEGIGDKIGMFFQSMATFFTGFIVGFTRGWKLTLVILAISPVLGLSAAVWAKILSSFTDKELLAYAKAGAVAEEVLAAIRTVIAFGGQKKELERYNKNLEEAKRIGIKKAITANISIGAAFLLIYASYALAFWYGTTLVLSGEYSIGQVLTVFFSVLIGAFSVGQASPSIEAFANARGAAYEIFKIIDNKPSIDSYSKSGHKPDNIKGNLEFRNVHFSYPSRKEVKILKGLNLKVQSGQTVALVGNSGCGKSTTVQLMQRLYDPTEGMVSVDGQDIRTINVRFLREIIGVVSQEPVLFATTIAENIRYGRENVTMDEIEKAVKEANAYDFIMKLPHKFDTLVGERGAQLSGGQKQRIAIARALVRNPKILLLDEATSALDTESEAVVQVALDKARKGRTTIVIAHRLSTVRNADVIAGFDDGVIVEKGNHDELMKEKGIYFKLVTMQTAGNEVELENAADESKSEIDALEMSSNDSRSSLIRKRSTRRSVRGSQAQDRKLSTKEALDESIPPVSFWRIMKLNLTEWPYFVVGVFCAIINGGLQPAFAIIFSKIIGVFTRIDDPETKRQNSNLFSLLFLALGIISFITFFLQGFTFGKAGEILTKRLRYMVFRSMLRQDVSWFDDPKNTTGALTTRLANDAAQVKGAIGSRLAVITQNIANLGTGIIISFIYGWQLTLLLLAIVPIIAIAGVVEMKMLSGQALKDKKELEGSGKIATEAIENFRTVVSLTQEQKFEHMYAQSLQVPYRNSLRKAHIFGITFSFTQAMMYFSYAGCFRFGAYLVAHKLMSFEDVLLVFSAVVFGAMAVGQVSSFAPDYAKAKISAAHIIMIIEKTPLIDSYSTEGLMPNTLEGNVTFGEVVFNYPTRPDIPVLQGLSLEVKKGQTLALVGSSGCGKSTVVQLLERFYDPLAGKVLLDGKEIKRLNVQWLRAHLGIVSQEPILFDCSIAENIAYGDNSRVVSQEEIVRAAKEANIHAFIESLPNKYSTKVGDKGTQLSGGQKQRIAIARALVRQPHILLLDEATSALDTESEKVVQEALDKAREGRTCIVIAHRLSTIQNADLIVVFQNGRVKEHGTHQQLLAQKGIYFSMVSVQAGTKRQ

For `CN1[C@@H]2CC[C@H]1CC(OC(=O)[C@H](CO)c1ccccc1)C2` (stereo partly specified), the fluorescence slope change [1] was 17.8% (inactive), the parasite load remaining [2] was 60.1% (inactive) and the viability [2] was 43.8%. The inhibition [3] was -17.7% (inactive), the fold change [4, 18] was 0.891 (inactive) and the fold change [4, 19] was 1.14. For the same molecule, the cell count [4, 20] was 8370, the cell count [4, 21] was 9390 and the z-score [5, 22] was -0.995 (inactive). For the same molecule, the z-score [5, 23] was -0.351, the remaining NAD [6] was 10 nM (inactive) and the luciferase signal [7] was 144 AU (inactive).
For `CN(C)c1nc(N)c(C(=O)N=C(N)N)nc1Cl`, the period change [8] was -0.18 h (inactive), the inhibition [9] was -2% (inactive) and the fluorescence ratio (interference) [10] was 1 (inactive). For the same molecule, the inhibition [3] was 11.7% (inactive), the fold change [4, 18] was 1.07 (inactive) and the fold change [4, 19] was 1.7. For the same molecule, the cell count [4, 20] was 10400, the cell count [4, 21] was 9710 and the outcome [11] was “inactive”. For the same molecule, the z-score [12] was 0.335 (inactive).
In the case of `C[C@H]1[C@H](C)CC[C@]2(C(=O)O)CC[C@]3(C)C(=CC[C@@H]4[C@@]5(C)CC[C@H](O)C(C)(C)[C@@H]5CC[C@]43C)[C@H]12`, the parasite load remaining [2] is reported as 32.3% (inactive), the viability [2] is reported as 73.8% and the inhibition [3] is reported as 14.7% (inactive). For the same molecule, the outcome [13] was “inactive”, the AC50 [14] was 42.9 µM (active) and the AC50 [15] was 18.6 µM (active). The outcome [16] was “inactive”, the fold change [4, 18] was 0.941 (inactive) and the fold change [4, 19] was 1.58. The cell count [4, 20] was 8760, the cell count [4, 21] was 9310 and the luciferase signal [7] was 40 AU (inactive).
For `CSC(N)=NCCC[C@H](N)C(=O)O`, the period change [8] was 0.125 h (inactive), the inhibition [9] was -3% (inactive) and the fluorescence ratio (interference) [10] was 1 (inactive). The inhibition [3] was -13.5% (inactive), the fold change [4, 18] was 1.1 (inactive) and 0.994 (inactive) and the fold change [4, 19] was 0.973 and 0.749. For the same molecule, the cell count [4, 20] was 11000 and 6220, the cell count [4, 21] was 10000 and 6260 and the outcome [11] was “inactive”. For the same molecule, the z-score [12] was 0.215 (inactive).
With `COc1ccc(-c2cc(=O)c3c(O)c(OC)c(OC)cc3o2)cc1O` the inhibition [3] was 3.27% (inactive), the fold change [4, 18] was 1.03 (inactive) and the fold change [4, 19] was 0.681. The cell count [4, 20] was 5880, the cell count [4, 21] was 5680 and the outcome [11] was “inactive”. The z-score [12] was 0.86 (inactive).
With `C[C@]12CC[C@H]3C(=CCc4cc(O)ccc43)[C@@H]1CCC2=O` the fluorescence slope change [1] was 51.2% (active), the survival [17] was 2.75 (inactive) and the parasite load remaining [2] was 125% (inactive). The viability [2] was 97.4%, the inhibition [3] was 9.47% (inactive) and the fold change [4, 18] was 0.908 (inactive). It also gave a fold change [4, 19] of 1.13, a cell count [4, 20] of 7380 and a cell count [4, 21] of 8130. For the same molecule, the z-score [5, 22] was 0.735 (inactive), the z-score [5, 23] was 0.488 and the remaining NAD [6] was 10 nM (inactive). The luciferase signal [7] was 84 AU (inactive).
In the case of `C#C[C@]1(O)CC[C@H]2[C@@H]3CCC4=C(CCC(=O)C4)[C@H]3CC[C@@]21C`, the survival [17] is reported as 25.3 (inactive), the parasite load remaining [2] is reported as 17.7% (inactive) and 100% (inactive) and the viability [2] is reported as 48% and 90.5%. For the same molecule, the inhibition [3] was -2.85% (inactive), the fold change [4, 18] was 0.896 (inactive) and the fold change [4, 19] was 0.927. For the same molecule, the cell count [4, 20] was 7990, the cell count [4, 21] was 8920 and the z-score [5, 22] was 0.723 (inactive). For the same molecule, the z-score [5, 23] was 0.808, the remaining NAD [6] was 10 nM (inactive) and the luciferase signal [7] was 44 AU (inactive).
With `CN(C)CCCO[C@@H]1[C@H]2OC(C)(C)O[C@H]2O[C@@H]1[C@H](O)CO` the parasite load remaining [2] was 63.5% (inactive), the viability [2] was 92.5% and the inhibition [3] was 8.75% (inactive). The fold change [4, 18] was 0.9 (inactive), the fold change [4, 19] was 1.16 and the cell count [4, 20] was 9050. The cell count [4, 21] was 10100, the z-score [5, 22] was 0.565 (inactive) and the z-score [5, 23] was -0.271. For the same molecule, the luciferase signal [7] was 44 AU (inactive).
